We go through 39 compounds from PubChem BioAssay (NCI).

“And” between values parts separate entries of the source, which are not always exact repeats. Equal entries are not always repeated. Compounds without any hit were thinned out: in the full panel of roughly 83,000, 20% have a hit.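 Single-dose data. Exposure time 48 hours. Values below 10 considered active.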 A number with no mark means an inactive call. The source made the active and inactive calls.

One assay concerns HCC-2998 colon. Briefly: NCI-60 one-dose screen, 48 h (100 = growth as untreated, 0 = no growth, -100 = all killed). The conditions noted are these: 10 µM. How it is done:
Growth inhibition of the HCC-2998 human tumor cell line is measured as a screen for anti-cancer activity. Cells are grown in 96 well plates and exposed to the test compound for 48 hours. Compounds are tested at a single concentration, which is 10^-5 M for most compounds. The reported endpoint is percent growth (GI% or GIPRCNT), where numbers from 0 - 100% represent growth inhibition, and numbers from -100% - 0 represent cell death. For example, a value of 40 represents 60% growth inhibition. A value of 0 means no net growth occurred over the course of the experiment. A value of -40 indicates 40% of cells at the beginning of the experiment died by the end of the experiment. A value of -100 means all cells are dead at the end of the experiment.
NCI-60 Human Tumor Cell Lines Screen was performed using the standard one-dose NCI protocol, which is described in more detail at https://dtp.cancer.gov/discovery_development/nci-60/default.htm.
Compounds with GIPRCNT values below 10 were considered active. Activity score was based on GIPRCNT using the following formula: […]
Score is 0 for GIPRCNT values of 100 or above, 50 for GIPRCNT values of 0, and 100 for GIPRCNT values of -100.
On to `O=C(O)CCCc1ccc(N(CCCl)CCCl)cc1`, for which the growth was 85.1% and 87.7%.

The assay is the same for the next values; noted with them: 10 µM unless noted.
With `CC1OC(=O)C(C(C)C)NC(=O)C(C(C)C)OC(=O)C(C(C)C)NC(=O)C(C)OC(=O)C(C(C)C)NC(=O)C(C(C)C)OC(=O)C(C(C)C)NC(=O)C(C)OC(=O)C(C(C)C)NC(=O)C(C(C)C)OC(=O)C(C(C)C)NC1=O` (stereo not given), the growth is -16.5% (active).

`COc1cc(-c2ccc(N)c(OC)c2)ccc1N`: the growth is 124%.

Regarding `N[C@@H](CCC(=O)CCl)C(=O)O`, the growth is 111% [20 µM].

`COc1c(O)cc2c(c1OC)-c1ccc(SC)c(=O)cc1C(NC(C)=O)CC2` (stereo not given): the growth is -21.5% (active).

As for `CC/C(Cc1ccccc1)=C(\c1ccc(OCCN2CCCC2)cc1)c1ccc(OC(=O)NCc2ccccc2)cc1`, the growth is 83.1%.

With `CCOP(=O)(OCC)C(=O)N(CC)CC`, the growth is 110%.

For `Cc1cc2c(cc1-c1ccnc(/C=C/C(=O)O)c1)C(C)(C)CCC2(C)C`, the growth is 103%.

As for `O=[N+]([O-])c1cc(Cl)c(Cl)cc1Cl`, the growth is 94.2% and 118%.

For `COc1ccc(N)cc1N`, the growth is 119%.

With `c1ccc2c(c1)O[As](O[As]1Oc3ccccc3O1)O2`, the growth is 65.8%.

As for `C=C[Se]CC(=O)/C=C/c1ccccc1`, the growth is 85.4%.

In the case of `C[C@]12CCC3[C@@H](C[C@@H]4SC(Nc5ccccc5)=N[C@@]45CC(=O)CC[C@]35C)[C@@H]1CCC2=O` (stereo not given in full), the growth was -32.7% (active).

As to `C[C@]12CC[C@H]3[C@@H](C[C@@H]4SC(Nc5ccccc5)=N[C@@]45C/C(=N/O)CC[C@]35C)[C@@H]1CCC2=O`, the growth is 102%.

In the case of `Cc1nc2ccccc2c(=O)n1-c1ccccc1F`, the growth was 108%.

As to `O=[N+]([O-])c1cc(Br)c(O)c(Br)c1`, the growth is 96.1%.

Consider `C[Se]/C=C1/C(=O)N(c2c(Cl)cccc2Cl)c2ccccc21`, for which the growth is 77.2%.

As for `CCC(Br)(CC)C(=O)NC(N)=O`, the growth was 105%.

As to `CC(C)c1cccc(C(C)C)c1O`, the growth was 105% and 115%.

`CC[C@H](C)[C@H](NC(=O)c1ncccn1)C(=O)N(C)[C@H](C[C@@H](OC(C)=O)c1nc(C(=O)N[C@@H](Cc2ccccc2)C[C@H](C)C(=O)OC)cs1)C(C)C`: the growth is 60.9%.

For `Cn1cc(-c2csc(-c3cn(CCCCN4CCOCC4)c4ccc(F)cc34)n2)c2cccnc21`, the growth is 92.4%.

On to `O=C/C=C/c1ccco1`, for which the growth is 106%.

`CC(=O)Cc1ccc2c(c1)OCO2`: the growth is 102%.

`C[C@]12CCc3sc(Nc4ccc(O)cc4)nc3C1=CC[C@@H]1[C@@H]2CC[C@]2(C)C(=O)CC[C@@H]12`: the growth is 97.7%.

Consider `Cc1ccc(C(=O)O[C@H](C(=O)O)[C@H](OC(=O)c2ccc(C)cc2)C(=O)O)cc1`, for which the growth was 111%.

With `O=Cc1cn(Cc2ccccc2)c2ccccc12`, the growth is 33.5%.

As to `NC(=O)Oc1cc(OC(N)=O)cc(N(CCCl)CCCl)c1`, the growth was 103%.

Consider `Nc1ccc2c(c1)Cc1cc(N)ccc1-2`, for which the growth is 96.2%.

`O=C(O)CNCP(=O)(O)O`: the growth is 99.2%.

`CC12CCC3C(CCC4CC(O)CCC43C)C1CCC2=O` (stereo not given): the growth was 99.2%.

In the case of `CCCCCCCCCCCCCCCC[N+](C)(C)Cc1ccccc1`, the growth was -56.7% (active) and -49.7% (active).

`CCOC(=O)c1cncn1C(C)c1ccccc1` (stereo not given): the growth is 118%.

Regarding `Oc1cc(N2CC2)c(O)cc1N1CC1`, the growth is -55.2% (active).

Consider `O=[N+]([O-])c1c(Cl)cc(Cl)c([N+](=O)[O-])c1Cl`, for which the growth was 114%.

In the case of `NC1CN2CCC1CC2` (stereo not given), the growth is 114%.

For the compound `Nc1cccnc1`, the growth was 101%.

As for `N#CC(N)c1ccccc1` (stereo not given), the growth was 113%.

Take `C[C@]12CCc3nc(-c4ccc(O)c(O)c4)sc3C1=CC[C@@H]1[C@@H]2CC[C@]2(C)C(=O)CC[C@@H]12`: the growth was 99.2%.

For the compound `Cc1ccc(P(=O)(O)O)cc1`, the growth is 103%.

The assay is the same for the next values; noted with them: 75 µM.
On to `O=C(O)CCCc1ccc(N(CCCl)CCCl)cc1`, for which the growth is 6.85% (active).
